# Unmarked numbers belong to inactive results. The source made the active and inactive calls. Calls come from the whole dose curve; as a rule, active = well fitted activation curve with a large enough effect; inconclusive = small, poorly fitted or top-dose-only effect; inactive = no such curve, though single readings can be large or run the other way.
# Assay: Confirmatory qHTS for Identification of Small Molecule Activators of Huntingtin-Antisense Promoter Activity
# Settings: HEK293 HTT-AS promoter firefly luciferase reporter, 24 h; series mostly up to 57.5 µM; activity change, positive = activation: at the top concentration
# Outline: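 2,500 luciferase reporter HEK293 cells/well; 24 h culture; cpds up to 57.5 uM final, PTC124 50 uM ctrl; 24 h, 37C; Dual-Glo FLuc reagent, 10 min RT; lum. Norm.: vehicle 0%, zero RLU -100%.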
# Potency is the fitted concentration of half-maximal effect.
Compound,"activity change, positive = activation [%]",Potency
Cc1cc(NC(=O)c2cc(-c3ccc(Cl)cc3)on2)nn1Cc1ccc(Cl)cc1,-13.6,–
COc1ccc(-c2nnc(C3CCN(C(=O)c4ccccc4F)CC3)o2)cc1,11.7,–
CCOCc1cc(CN2CCN(c3ccccc3OC)CC2)c(O)c2ncccc12,-34.5,–
O=C(C1CCC1)N1CCCc2cc(S(=O)(=O)N3CCN(c4ccccc4)CC3)ccc21,-40.8,–
O=C(O)c1cc(-n2c(/C=C\c3ccc(F)cc3)nc3ccccc3c2=O)ccc1Cl,19.3,–
CCOc1ccc(CNC(=O)C2CCN(c3nnc(-n4c(C)ccc4C)s3)CC2)cc1,-69.4,–
CCc1ccc(NC(=O)c2ccc(F)c(S(=O)(=O)NCc3ccc(Cl)c(Cl)c3)c2)cc1,-17.2,–
Cc1cccc(S(=O)(=O)Nc2cccc(-c3ccc(N4CCCCC4)nn3)c2)c1,–,2390 nM (active)
Cc1ccc(C)c(N2CCN(C(=O)c3nn(C)c4c3CS(=O)(=O)c3ccccc3-4)CC2)c1,-34.9,–
COc1ccc(NS(=O)(=O)c2ccc3c(c2)CC(C)N3C(=O)C2CCC2)cc1OC (centres undefined),-94.3,–
Cc1ccccc1C(=O)Nc1nc(-c2ccc(Br)cc2)ns1,-93.2,–
O=C(Cn1cc(S(=O)(=O)Cc2ccccc2Cl)c2ccccc21)Nc1cccc(C(F)(F)F)c1,-23.9,–
CC1Cc2cc(S(=O)(=O)N(Cc3ccccc3)C(C)C)ccc2N1C(=O)C1CCC1 (centres undefined),-68.9,–
O=C(C=Cc1ccc(O)cc1)c1ccc(O)cc1O,17.4,–
Fc1cc(Br)ccc1Nc1c2c(nc3nc(-c4cccs4)nn13)CCCC2,-49.7,–
Cc1cccc(N2CCN(S(=O)(=O)c3ccc4c(c3)CCCN4C(=O)C3CCC3)CC2)c1C,-65.5,–
COc1ccc(C(=O)NCC(c2cccnc2)N2CCN(c3ccc(F)cc3)CC2)cc1 (centres undefined),-41.1,–
Cn1c(SCc2ccc(F)cc2)nc2ccc(C(=O)NCc3ccc(F)cc3)cc21,-69.3,–
COCCNc1nc2c(c(=O)n(C)c(=O)n2C)n1Cc1c(F)cccc1Cl,-54.3,–
CCC(Oc1ccccc1)C(=O)N1CCN(Cc2cc(=O)n3nc(-c4cccc(C)c4)sc3n2)CC1 (centres undefined),-36.5,–

Compound,"activity change, positive = activation [%]",Potency
COc1ccc(CNC(=O)c2ccc3c(c2)CCN3S(=O)(=O)c2ccc(C)cc2)cc1,-20.3,–
CSc1ccc(CCNC(=O)C2CCCN(S(=O)(=O)N(C)c3ccc(F)cc3)C2)cc1 (centres undefined),-67.7,–
CC(C)OCc1cc(CN2CCN(c3cccc(C(F)(F)F)c3)CC2)c(O)c2ncccc12,-49.4,–
Cc1ccc(S(=O)(=O)n2nc(-c3ccccc3)nc2NCc2ccccc2Cl)cc1,-23.3,–
CCOC(=O)c1cc(-c2ccccc2)n(CCC(=O)Nc2ccc(OC)c(Cl)c2)c1C,-18.6,–
CCCCN(C)CCCNC(=O)Cn1ncc2c3ccccc3n(Cc3ccccc3F)c2c1=O,-4.68,–
CCCOc1ccc(C(=O)Nc2ccc(-c3cc4ccccc4oc3=O)c(C)c2)cc1,-43.6,–
O=C(CSc1nc(-c2ccc(F)cc2)[nH]c1-c1ccccc1)Nc1ccccc1,-48.9,–
O=C(CSc1nccn1Cc1ccc(F)cc1)Nc1nc2ccccc2s1,-21.3,–
COc1ccccc1N1CCN(C(CNC(=O)C(=O)NCc2cccnc2)c2cccnc2)CC1 (centres undefined),-16.9,–
CN(C)S(=O)(=O)c1ccc(C(=O)NCCSc2c(-c3ccc(Cl)cc3)[nH]c3ccccc23)cc1,-31.7,–
CCCC(O)c1nc2ccccc2n1CCCCOc1ccc(OC)cc1 (centres undefined),-43.5,–
Cc1ccc(CNC(=O)Nc2cc(C(=O)NCc3ccc(C(C)C)cc3)ccc2N2CCCC2)cc1,-94.6,–
Cc1ccc(CNS(=O)(=O)c2ccc(N3CCCCS3(=O)=O)cc2)cc1,-83.1,–
CCOc1ccc(OC(=O)c2c(-c3ccccc3Cl)noc2C)cc1,-27,–
COC(=O)c1ccccc1NC(=O)Cn1nc(C(F)(F)F)c2c1CCCC2,-16.2,–
CCCNc1nc(NCc2ccccc2OC)c2cnn(C)c2n1,-31.6,–
CCc1c(C)sc2c1CCN(C(=O)Nc1ccc(F)c(Cl)c1)C2c1ccc(F)cc1 (centres undefined),-76.5,–
CCc1ccc(OC(C)C(=O)N2CCC(c3nc4ccccc4s3)CC2)cc1 (centres undefined),-81.1,–

# — PubChem BioAssay AID1508622 (National Center for Advancing Translational Sciences (NCATS), 2021)
